# Measured values taken from the supplement of paper PMC10941209.
# A number with no mark means an inactive call.
# Tested on: Toxoplasma gondii RH 2F1 tachyzoites (intracellular in HFF)
# Assay: parasite survival relative to DMSO control; higher = less antiparasitic activity, active = 20 or less
# Conditions: 1 µM; 72 h
# Procedure: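 Primary single-dose screen of the MMV Pandemic Response Box at 1 uM against T. gondii RH-2F1 (beta-galactosidase) tachyzoites in HFF cells, 72 h at 37 C. Parasite growth read by CPRG absorbance at 570 nm and normalised to DMSO-treated infected controls (% survival); pyrimethamine was the reference drug. The paper calls at least 80% inhibition a hit.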
row,SMILES,parasite survival
1,NC(=O)[C@@H]1CC[C@@H]2CN1C(=O)N2OS(=O)(=O)O,39%
2,C[C@@H]1O[C@@H]1P(=O)(O)O,46.3%
3,CCc1cc(Nc2cc(=O)n(CCN3CCN(C(=O)c4ccccc4)CC3)c(=O)[nH]2)ccc1C,26%
4,O=C(NO)C1(CS(=O)(=O)c2ccc(Oc3ccc(Cl)cc3)cc2)CCOCC1,66%
5,O=C(c1ccccc1)N1CCN(c2ccccc2NC(=O)C(Cl)(Cl)Cl)CC1,63.4%
6,CC(C)(C)c1ccc(OCCn2nc(C(=O)O)c3ccccc3c2=O)cc1,45.3%
7,O=C(O)CCNC(=O)c1ccccc1,50.8%
8,Nc1c(C(=O)NCc2ccco2)c2nc3ccccc3nc2n1CCN1CCCCC1,37%
9,CCc1cc(O)c(Oc2ccc(C(N)=O)cc2F)cc1F,71.5%
10,CN(Cc1ccc(C(C)(C)C)cc1)Cc1cccc2ccccc12,37.9%
11,Cc1cc(C)n(O)c(=O)c1,49.3%
12,COC(=O)Nc1nc2ccccc2[nH]1,53%
13,c1cc(CN2CCCNCCNCCCNCC2)ccc1CN1CCCNCCNCCCNCC1,91.5%
14,Nc1nc(Nc2ccc3nc(-c4ccc(F)cc4)cc(N)c3c2)cc(-c2ccccc2)n1,4.03% (active)
15,COc1ccc(NS(=O)(=O)c2ccc(Cl)s2)cn1,45.1%
16,O=C(Nc1ccccc1)N(Cc1cc(Br)ccc1O)c1ccc(F)cc1,21.3%
17,CCCCc1ccc(-c2nc(C)c(C(=O)OC)s2)cc1,64%
18,CCN1CCN(Cc2nc3ccc([N+](=O)[O-])cc3c(=O)n2-c2ccccc2F)CC1,59.6%
19,C[C@@]1(O)[C@H](O)[C@@H](CO)O[C@H]1n1ccc2c(N)ncnc21,58.6%
20,N#Cc1cc([N+](=O)[O-])ccc1Oc1ccccc1Cl,69%

row,SMILES,parasite survival
1,CCO/N=C/c1ccc(OCCCCN2CCN(c3ccncc3)C2=O)cc1,47.7%
2,CC(C)n1cnc2c(NCc3ccccc3)nc(NCc3ccccc3)nc21,39.1%
3,Nc1nc2c(ncn2/C=C2/CC2(CO)CO)c(=O)[nH]1,84.8%
4,O=c1nc(N2CCN(CC3CCCCC3)CC2)sc2c([N+](=O)[O-])cc(C(F)(F)F)cc12,43.6%
5,C[C@H]1[C@@H](c2cccc(C(F)(F)F)c2)OC(=O)N1C(=O)NCc1cncc2ccccc12,40.6%
6,CC(=O)O[C@H]1C[C@@]2(C)[C@@H](C[C@@H](O)[C@H]3[C@@]4(C)CC[C@@H](O)[C@@H](C)[C@@H]4CC[C@@]32C)/C1=C(\CCC=C(C)C)C(=O)O,48.4%
7,COc1ccc(CNC(=O)C2CCN([C@H](C)c3cccc4ccccc34)CC2)cc1,52%
8,O=C(CP(=O)(O)O)NCCc1cccc(Oc2ccccc2)c1,40.8%
9,CC(=O)N[C@H](C)C(=O)N[C@H](Cc1ccccc1)C(=O)O,61.2%
10,CCCCOC(=O)Nc1cc2nc(C3CCCCC3)[nH]c2cc1N(CC)CC,5.06% (active)
11,OB1OCc2c1ccc(Cl)c2F,77.1%
12,OCCC#Cc1nc(-c2ccc(F)cc2)c(-c2ccncc2)n1CCCc1ccccc1,9.3% (active)
13,CC(N)C12CC3CC(CC(C3)C1)C2 (stereo not given),78.3%
14,NNC(=O)c1ccncc1,63.2%
15,O=C(Nc1[nH]c(=O)ncc1F)c1ccccc1,84.3%
16,Nc1ccc2oc(=O)ccc2c1I,80.5%
17,O=C(Nc1nnc(-c2ccccc2)o1)c1ccc(F)cc1,52.8%
18,COc1cc(C2C3=C(CC(C)(C)CC3=O)Nc3ccccc3N2C(C)=O)ccc1OCc1ccccc1 (stereo not given),56.3%
19,O=C(N[C@H](CCS)C(=O)N[C@H](Cc1ccccc1)C(=O)O)c1cc2ccccc2[nH]1,45.8%
20,O=[N+]([O-])/C(Br)=C/c1ccc(Br)o1,26.6%
